For orientation: AC50 means the midpoint of the concentration-response curve, whichever way the signal moves.

Where “and” joins values, the source holds several entries; their conditions need not be identical. Equal values may be shown once. Calls of active or inactive are those of the source. Rule for the calls: active = hit-call score of the fitted dose curve at least 0.9, where 1 is the maximum; inactive = score below 0.9.

Read-out in the assay: Thrombomodulin, THBD (gene 7056)
The experiment in a line: BSK_3C_Thrombomodulin: BioMAP Diversity Plus: 3C Assay for Thrombomodulin Biomarker Activity (AID 2283029). The note with it: primary human endothelial cells (HUVEC); actives raise or lower the signal. Here is the method: BSK_3C is a cell-based, multiplexed-readout assay that uses umbilical vein endothelium, a human vascular primary cell, with measurements taken at 24 hours after chemical dosing in a 96-well plate.BSK_3C_Thrombomodulin is an assay component measured in the BSK_3C assay. It measures Thrombomodulin antibody related to regulation of gene expression using ELISA technology.Data from the assay component BSK_3C_Thrombomodulin was analyzed into 1 assay endpoint. This assay endpoint, BSK_3C_Thrombomodulin, was analyzed with bidirectional fitting relative to DMSO as the negative control and baseline of activity. Using a type of binding reporter, gain or loss-of-signal activity can be used to understand changes in the signaling as they relate to the gene THBD. Furthermore, this assay endpoint can be referred to as a primary readout, because this assay has produced multiple assay endpoints where this one serves a signaling function. To generalize the intended target to other relatable targets, this assay endpoint is annotated to the gpcr intended target family, where the subfamily is rhodopsin-like receptor.
The levels of cell surface (or secreted, indicated by the prefix "s") biomarker endpoints were measured by ELISA. Overt cytotoxicity to cells in confluent adherent cultures (all systems other than the BT system) was assessed by measuring total protein levels using sulforhodamine B (SRB) staining in parallel cultures at the time of biomarker measurements, indicated as SRB endpoints. For proliferation assays for adherent cell types, individual cell types are cultured at sub-confluence and relative cell numbers quantified by SRB staining at time points optimized for each system (48 h: 3C and CASM3C systems; 72 h: BT and HDF3CGF systems; 96 h: SAg system). SRB was performed by staining cells with 0.1% SRB after fixation with 10% TCA and reading wells at 560 nm.Viability and proliferation of PBMC (T cells) was quantified by Alamar Blue reduction for the SAg and BT systems. For PBMC viability (referred to as PBMC Cytotoxicity within the assay endpoint names), cells were plated (75,000/well in a 96-well plate) and then chemical samples added for 1 h before addition of activators, SEB and TSST-1 (20 ng/mL final concentration each). Cells were incubated for 90 h. Then, Alamar Blue (20 uL/well) (Invitrogen, Cat DAL1100) was added for 6 h, and the plates were read with a fluorescence microplate reader at 546/580 nm (excitation/emission). For PBMC proliferation, cells were plated and activated as above but incubated for only 16 h prior to addition of Alamar Blue. Plates were read after 6 h.
Take `S=C(NC1CCCCC1)NC1CCCCC1`: the result was inactive.

For `CCCCNc1ccc(NCCCC)c2c1C(=O)c1ccccc1C2=O`, the result was inactive.

For the compound `CCCCC(CC)COCC1CO1` (stereo unspecified), the result was inactive.

`N#[N+]c1ccc2c(S(=O)(=O)[O-])cccc2c1O`: the outcome was inactive.

Turning to `CC1OC1C1CCC2(C)OC2C1` (stereo unspecified), the outcome was inactive.

For the compound `C=CCOc1c(Br)cc(Br)cc1Br`, the AC50 is 3.97 µM (active).

For the compound `CCOc1nc(F)cc2nc(S(=O)(=O)Nc3c(Cl)cccc3C(=O)OC)nn12`, the outcome was inactive.

As for `CCCCCCCCCCCCCCCC[N+](C)(C)CC`, the AC50 is 2.35 µM (active).

With `C#CC1(O)CC[C@H]2[C@@H]3CCC4=CCCC[C@@H]4[C@H]3CC[C@@]21C` (stereo partly specified), the AC50 is 12 µM (active).

As to `CO[Si](OC)(OC)c1ccccc1`, the result was inactive.

On to `Nc1ccc(N)c(Cl)c1`, for which the outcome was inactive.

For `O=Nc1ccc(O)cc1`, the outcome was inactive.

On to `CCO[Si](C)(OCC)OCC`, for which the outcome was inactive.

As to `CC(C)C(=O)C(C)C`, the result was inactive.

`O=C(Cl)c1cc(C(=O)Cl)cc(C(=O)Cl)c1`: the result was inactive.

Regarding `CCCCC(CC)COC(=O)c1ccccc1O` (stereo unspecified), the outcome was inactive.

Regarding `O=C(c1ccc(O)cc1)c1ccc(O)cc1O`, the outcome was inactive.

`CCCCC/C=C\C/C=C\CCCCCCCC(=O)OC`: the outcome was inactive.

For the compound `CCO[Si](CCCN=C=O)(OCC)OCC`, the outcome was inactive.

As for `CN1C(=O)N(C)C(O)C1O` (stereo unspecified), the result was inactive.

For the compound `O=c1c2ccccc2oc2ccccc12`, the result was inactive.

For `C/C=C\C/C=C/CCCCCCCCOC(C)=O`, the outcome was inactive.

For `C=CC=CC=CCCCCC`, the outcome was inactive.

`O=C(Nc1ccccc1SSc1ccccc1NC(=O)c1ccccc1)c1ccccc1`: the AC50 is 5.7 µM (active).

With `COCc1c(C(C)C)nc(C(C)C)c(/C=C/[C@@H](O)C[C@@H](O)CC(=O)O)c1-c1ccc(F)cc1`, the result was inactive.

For the compound `C=CCOCC(O)CCl` (stereo unspecified), the result was inactive.

Consider `CCCCCCCCc1ccc(Nc2ccc(CCCCCCCC)cc2)cc1`, for which the result was inactive.

With `c1ccc(-c2ccccn2)nc1`, the outcome was inactive.

In the case of `C=CC(=O)OCC(Br)CBr` (stereo unspecified), the outcome was inactive.

Turning to `C=C[Si](OC(C)=O)(OC(C)=O)OC(C)=O`, the result was inactive.

In the case of `CC(C)(c1cc(Br)c(OCCO)c(Br)c1)c1cc(Br)c(OCCO)c(Br)c1`, the concentration at half-maximal activity (AC50) was 28.6 µM (active).

Take `CCOC(=O)c1ccccc1C(=C1C=C(Br)C(=O)C(Br)=C1)c1cc(Br)c(O)c(Br)c1`: the AC50 is 18.5 µM (active) and 19.2 µM (active).

As for `c1ccc2c(c1)ccc1ncccc12`, the outcome was inactive.

For the compound `c1ccc2c(c1)ccc1cc3c(ccc4ccccc43)cc12`, the result was inactive.

Consider `COc1ccc2nc(N)sc2c1`, for which the result was inactive.

In the case of `O=C1CCCN1CCO`, the result was inactive.

(Values after PubChem BioAssay (EPA / NIEHS).)
